# Screens (PubChem)
# This is a sample that favours compounds with a hit; in the whole collection about 4% have one here.
# CF NFkB block: inhibitors of PAF-induced NF-kB signaling, primary screen, cell-based, GFP fluorescence, uHTS; KKLEB NF-kB-GFP reporter, GFP fluorescence overnight; inhibition, % at 5 µM; 360,000 tested, 0.86% active;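 active means at least 50% inhibition at 5 µM, scaled per plate between neutral and stimulator controls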;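 further: PAF is a Pseudomonas aeruginosa culture filtrate used as stimulus; plate controls were PAF-stimulated DMSO wells for no effect and unstimulated DMSO wells for full effect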
# HIF-2a inh: HIF-2a reporter inhibitors, primary screen, luminescence, 786-0 RCC cells. 786-0 RCC cells HIF-2a reporter, luciferase luminescence, overnight. inhibition, % at 18.8 µM. 360,000 tested, 0.72% active. AID 624352, 2012;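 active means inhibition of the luminescence signal of 40% or more relative to plate controls, in a single-dose primary screen at 18.75 µM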
# TWEAK Fn14 block: inhibitors of TWEAK-Fn14 signaling, primary screen, luciferase reporter cells, uHTS | TWEAK-stimulated Fn14 reporter cells, luciferase luminescence, 8 h | inhibition, % at 10 µM | 360,000 tested, 2% active | AID 1159606, 2016; in the data active means inhibition above about 50%
# TROY NFkB inh: inhibitors of TROY-driven NF-kB signaling, primary screen, Q293 LMP1-TROYcd cells, NF-kB luciferase, uHTS | Q293 LMP1-TROYcd NF-kB luciferase reporter, 4 h | 360,000 tested, 0.98% active | AID 1347056, 2019 | inhibition, % at 10 µM;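 active means compounds whose plate-normalised and pattern-corrected inhibition of the luciferase reporter signal at the single screening dose is 50% or more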
# Peg3 promoter: Peg3 promoter-driven luciferase inhibitors, primary screen, cell-based, HeLa, luciferase luminescence. HeLa PEG-Prom luciferase reporter, overnight. inhibition, % at 20 µM. 360,000 tested, 1.7% active;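 active means inhibition of at least 50% at 20 µM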
# KKLEB tox: cytotoxicity in KKLEB CF airway cells, primary screen, cytotoxicity control for CF NF-kB inhibitor project, cell-based, uHTS, fluorescence assay plates | KKLEB CF airway cells viability, ATPlite luminescence, overnight; active compounds read low; cells stimulated with P. aeruginosa culture filtrate | activity change (cytotoxicity), % at 5 µM | 360,000 tested, 0.36% active | AID 602141, 2011;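 active means corrected activity change at or below -50% at 5 µM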
# Numbers without * were called inactive; · = no result shown.
SMILES,CF NFkB block,HIF-2a inh,TWEAK Fn14 block,TROY NFkB inh,Peg3 promoter,KKLEB tox
CCCc1cnc(NCCNCC(O)COc2ccc(Cl)c(Cl)c2)nc1 (centres undefined),4,5,-11,-33,107*,-4
COc1ccc(OCc2cc(C(=O)NCC3CCOCC3)no2)c(Cl)c1,6,-208,-18,-14,-296,-2
O=C(Nc1ccc(N2CCN(c3ncccc3C(F)(F)F)CC2)nc1)c1cccs1,8,7,96*,82*,104*,-5
O=C(/C=C/c1ccccc1)NC(NC(=S)Nc1cccc(O)c1)C(Cl)(Cl)Cl (centres undefined),21,16,56*,47,24,-3
Cc1cc(-c2ccc(C(C)C)c(S(=O)(=O)N3CCOc4ccccc43)c2)on1,8,17,-7,15,16,-4
COC(=O)c1c(C)[nH]c(C(=O)C(C)OC(=O)C2CC(=O)N(CCc3ccccc3)C2)c1C (centres undefined),-3,-13,9,-7,11,0
COc1ccc(CCC(=O)NNC(=S)NCc2ccc(F)cc2)cc1,6,20,18,-5,16,-2
Cc1ccc2c(c1)[nH]c1c(N3CCN(Cc4ccccc4)CC3)ncnc12,-14,-6,96*,68*,29,-15
O=c1c(Cl)c(Cl)cnn1Cc1ccc(F)cc1,35,14,81*,2,74*,-5
Cc1nc(NC(=O)CSc2nc(N)cc(N)n2)sc1C,0,6,-24,-10,9,-15
O=C(NC(=S)Nc1cccc(Cl)c1N1CCCCC1)c1ccc2c(c1)OCCO2,28,-8,71*,70*,-28,-7
CC(=NNc1nc2ccccc2o1)c1ncccn1,2,-186,103*,15,-51,-14
Cc1oc(-c2ccccc2F)nc1CS(=O)(=O)CC(=O)NCCCN1CCN(C)CC1,-39,7,-10,9,13,-3
Cc1ccc(C23CC4CC(CC(NC(=O)NCCN(C)C)(C4)C2)C3)cc1,11,5,14,12,34,-7
CCn1c(SCC(=O)Nc2ccc(Cl)cc2)nnc1C1CC1,1,-20,-1,-6,-19,-2
O=C(CNC(=O)c1ccccc1)N/N=C/C=C/c1ccccc1,24,-4,7,-9,20,-29
CN(Cc1ccccc1)S(=O)(=O)c1ccc(Cl)c(C(=O)NCCCN2CCCC2=O)c1,1,11,11,-5,15,7
COc1cc(/C=N/Nc2nc(Nc3ccccc3)nc(-n3nc(C)cc3C)n2)cc(OC)c1OC,72*,-82,45,-2,32,0
COc1ccc2nc(NC(=S)NC(=O)c3ccco3)sc2c1,-7,-221,49,51*,-307,-23
C[C@]12CCC(=O)C=C1CCC1C2CC[C@@]2(C)C1CCC21OCCO1 (some centres undefined),6,8,-6,9,23,-3
O=C(Nc1ncc(Cc2ccccc2)s1)c1cccs1,8,-144,47,15,-155,-9
CCN(CC)c1ccc2c(C)cc(=O)oc2c1,6,-58,-6,-41,-38,-1
Cc1ccc(C)c(C(=O)COC(=O)c2nn(C)c(=O)c3ccccc23)c1,-8,0,-30,4,8,-3
Cc1cc2c([nH]c3ccccc32)c2c1OC(C)(C)C=C2,16,-281,-78,-67,-390,-14
C#CCOCCOCCOCCNc1nc(N2CCN(C(=O)CCCCCCCCCCNC(=O)[C@H](CCCCN)n3cc(C[C@@H](C)CC)nn3)CC2)nc(N2CCN(C(=O)CCCCCCCCCCNC(=O)[C@@H]([C@H](C)O)n3cc(C)nn3)CC2)n1,26,63*,106*,90*,98*,-49
SMILES,CF NFkB block,HIF-2a inh,TWEAK Fn14 block,TROY NFkB inh,Peg3 promoter,KKLEB tox
CCCCc1nnc(SCC(=O)Nc2nccs2)n1CC,1,-1,-2,-2,-2,5
CCn1cnc2cc(NCc3ccc(N(C)C)cc3)ccc21,-8,-186,65*,67*,-17,0
NS(=O)(=O)c1ccc(CCNC(=O)CNC(=O)c2ccccc2Br)cc1,-13,12,51*,1,8,1
O=C(c1ccc(S(=O)(=O)Cc2ccccc2Cl)c([N+](=O)[O-])c1)N1CCOCC1,11,11,38,-5,20,-5
Cc1ccc2nsnc2c1NC(=O)c1sc2ccccc2c1Cl,31,0,90*,86*,4,-3
Cc1ccc(NC(=O)CSc2nnc(Cc3ccccc3)o2)cc1,5,-42,2,-8,-20,-7
O=C1C2CCCCN2C(=O)N1CCN1CCN(c2cccc(Cl)c2)CC1 (centres undefined),-7,14,21,5,8,0
COC(=O)c1sc(N2C(=O)c3oc4ccccc4c(=O)c3C2c2cccc(O)c2)nc1C (centres undefined),0,11,-6,17,52*,-1
COc1cc(OC)cc(-c2c(Sc3ccccc3)c3cc(-c4ccc(OC)c(OC)c4)ccc3n2C)c1,·,14,-5,8,·,·
COc1cc([N+](=O)[O-])cc(/C=N/NC(=O)c2ccc(NC(=O)c3ccc(C)cc3)cc2)c1O,82*,28,70*,-1,47,-75*
COc1cc(/C=N/N=C(N)N)ccc1OCc1ccc(Cl)cc1,25,-104,81*,62*,103*,-17
Cc1ccc(C)c(-c2cc(C(=O)Nc3sc(C)c(C)c3C(N)=O)c3ccccc3n2)c1,-15,-2,66*,72*,45,-11
COc1cc2c(cc1OC)/C(=C/c1ccc(Cl)cc1)C(=O)OC2,7,13,25,50*,35,-2
CC(=O)Nc1ccc(C(=O)NNC(=O)c2ccc(Cl)cc2Cl)cc1,4,10,10,-4,8,10
CCN(CC)c1ccc(C=Nc2ccc(N(C)C)cc2)c(O)c1,-5,-93,58*,-5,-103,1
O=C(Nc1ccc(Cl)cc1)Nc1ccc(N2CCCC2)c(S(=O)(=O)Nc2ccccc2Cl)c1,43,-22,75*,33,46,-41
Cc1cc(S(=O)(=O)NCc2ccccc2)ccc1OCC(=O)Nc1cccc([N+](=O)[O-])c1,-32,14,52*,42,32,-12
COc1ccc2oc(C(=O)Nc3ccc(S(=O)(=O)N(C)C4CCN(C)CC4)cc3)c(C)c2c1,1,-10,-29,-6,75*,-7
CC(C)OCCCn1c(NN)nc2ccccc2c1=O,-13,-10,-12,-9,0,6
Cc1cc(NS(=O)(=O)c2ccc(NC(=O)Cc3ccc(Cl)c(Cl)c3)cc2)no1,15,6,7,-3,21,-6
Cc1ccc(Cl)cc1N1CCN(S(=O)(=O)c2c(C)[nH]c(C)c2C(=O)N2CCCC2)CC1,-4,24,11,-13,20,1
